Shown are actives, neighbours in structure and some others; about 3.5% of the full set was active somewhere.
GPR151 activ = activators of human GPR151, primary screen, cell-based, PathHunter beta-arrestin, luminescence; G-protein coupled receptor 151 (Homo sapiens), Q8TDV0; PathHunter beta-arrestin GPR151 cells; activation, % at 11.2 µM; actives 1% (n = 650,000); AID 1508602, 2020; in the data active means activation above about 4.9%;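 further: 0% = median of compound wells and 100% = cells with positive control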
FBW7 act = FBW7 E3 ligase activators, primary screen, biochemical, AlphaScreen, human | F-box/WD repeat-containing protein 7 (Homo sapiens), Q969H0 | AlphaScreen FBW7–phospho-cyclin E peptide binding, activator screen | normalized activity (activation), % at 26.1 µM | actives 0.13% (n = 650,000); in the data active means normalized activity above about 1.9%;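 further: purified mutant Fbw7 with reduced substrate affinity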
Target sequence (Q969H0 whole entry, looked up): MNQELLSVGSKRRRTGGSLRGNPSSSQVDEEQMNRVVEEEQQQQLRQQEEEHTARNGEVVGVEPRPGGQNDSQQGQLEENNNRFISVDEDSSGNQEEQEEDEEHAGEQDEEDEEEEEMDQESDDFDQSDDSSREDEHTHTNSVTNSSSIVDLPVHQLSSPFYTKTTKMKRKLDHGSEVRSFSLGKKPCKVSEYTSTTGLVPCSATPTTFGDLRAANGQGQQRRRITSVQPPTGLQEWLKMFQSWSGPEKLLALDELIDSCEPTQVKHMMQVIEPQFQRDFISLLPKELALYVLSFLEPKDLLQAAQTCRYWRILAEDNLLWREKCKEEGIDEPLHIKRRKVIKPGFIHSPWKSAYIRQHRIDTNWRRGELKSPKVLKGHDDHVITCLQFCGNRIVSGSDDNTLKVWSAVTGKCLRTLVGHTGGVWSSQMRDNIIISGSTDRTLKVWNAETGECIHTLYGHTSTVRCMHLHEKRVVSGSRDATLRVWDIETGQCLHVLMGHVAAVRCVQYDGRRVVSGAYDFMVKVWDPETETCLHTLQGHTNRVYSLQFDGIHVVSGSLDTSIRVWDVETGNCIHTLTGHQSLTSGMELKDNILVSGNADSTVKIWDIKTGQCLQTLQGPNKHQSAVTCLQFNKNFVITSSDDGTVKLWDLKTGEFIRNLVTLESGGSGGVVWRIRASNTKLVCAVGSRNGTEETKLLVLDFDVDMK
MITF inh = MITF inhibitors, primary screen, biochemical, AlphaScreen, human | Microphthalmia-associated transcription factor (Homo sapiens), O75030 | AlphaScreen MITF homodimerization, bead proximity signal | inhibition, % at 2.6 µM | actives 0.91% (n = 650,000) | AID 1259374, 2018; in the data active means inhibition above about 50%;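 further: 0% = vehicle wells with protein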
TEAD-YAP block = TEAD-YAP interaction inhibition, primary screen, TEAD-YAP interaction inhibitor project, luminescence, HEK-TIYL cells. actives 1.4% (n = 640,000). TEAD-Gal4/YAP UAS-luciferase luminescence. inhibition, % at 9.12 µM; in the data active means inhibition above about 32%;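 further: 0% = median of test compound wells and 100% = reference inhibitor wells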
MITF inh conf = MITF inhibitors, retest of hits, confirmation, biochemical, AlphaScreen, triplicate | shares compounds with MITF inh | AlphaScreen MITF homodimerization, biotin/His-MITF beads | inhibition, % at 2.6 µM | actives 16% (n = 4,700);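 active means inhibition above a cutoff derived from the DMSO control wells, cut at about 28% in these data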;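 further: 0% = MITF dimer wells with DMSO only; inhibitors lower the bead chemiluminescence by keeping MITF from dimerizing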
AS interf DR = AlphaScreen optical interference compounds, dose response, counter-screen, biochemical, HTS; shares compounds with MITF inh; IC50, µM; AID 1259373, 2018; AlphaScreen optical interference counterscreen, cell-free; actives 6% (n = 480); call rule not given here
AlphaScreen intf2 = AlphaScreen optical interference compounds, counter-screen for MITF inhibitor project, biochemical, triplicate. inhibition, % at 2.6 µM. AID 1259376, 2018. LysRS AlphaScreen counterscreen, signal interference. actives 7.6% (n = 4,700). shares compounds with MITF inh;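 active means inhibition above a cutoff derived from the DMSO control wells, cut at about 30% in these data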
* = called active by the depositor; · = no result shown.

SMILES	GPR151 activ	FBW7 act	MITF inh	TEAD-YAP block	MITF inh conf	AlphaScreen intf2	others
CCCCC1=NN2C(=N)/C(=C/c3ccc(OCCOc4cc(C)cc(C)c4)c(OC)c3)C(=O)N=C2S1	0.3	-0.1	8.0	5.7	·	·
CN1CCN(Cc2cn(-c3ccccc3)nc2-c2ccc3c(c2)OCCO3)CC1	-0.4	-0.1	77.3*	-4.4	9.3	11.7
CSc1ccc(CN2CCN(C(=O)c3ccc(-c4ccccc4)cc3)CC2)cc1	0.0	0.0	0.7	6.9	·	·
CC(C)(C)c1cc(Cl)ccc1OCCOCCN1CCOCC1	-1.4	-0.1	64.3*	-11.6	9.8	1.4
Nc1cccc(-c2nc3cc(N)ccc3o2)c1	-4.0	-0.1	-1.0	-34.4	·	·
CCOC(=O)C1=C(CS(=O)(=O)c2ccc(C)cc2)NC(=O)NC1c1ccc(Cl)cc1 (stereo unspecified)	-0.5	0.8	4.8	7.9	·	·
CCn1cc(C(=O)OCC(=O)Nc2ccc([N+](=O)[O-])cc2OC)c(=O)c2ccc(C)nc21	-1.6	-0.1	-161.6	-6.2	·	·
N#Cc1cc([N+](=O)[O-])ccc1NC(=O)COC(=O)c1cc(-c2ccco2)nc2ccccc12	1.7	0.2	50.6*	3.1	41.1*	-2.6	AS interf DR=>7.03
CCOC(=O)C1=C(C)N=c2s/c(=C\c3ccc(OCc4ccc(Cl)cc4Cl)cc3)c(=O)n2C1c1ccc(OC)cc1 (stereo unspecified)	-0.1	-0.1	-11.4	-1.8	·	·
CC(=O)C1=C(O)C(=O)N(CCNCCO)C1c1ccc(Cl)cc1 (stereo unspecified)	-0.1	0.0	0.6	8.0	·	·
CCOC(=O)C1=C(C)N=c2s/c(=C\c3ccc(-c4ccc(C(=O)O)cc4)o3)c(=O)n2C1c1ccccc1OC (stereo unspecified)	2.1	-0.2	-12.5	0.4	·	·
CC1CN(CCOc2ccc(Cl)cc2Cl)CC(C)O1 (stereo unspecified)	0.6	0.0	38.5	-2.3	·	·
COc1cccc(C(=O)N2CCN(C3CCN(Cc4ccccc4)CC3)CC2)c1	-0.2	-0.2	54.4*	-7.1	-7.8	-9.6
C=CCOc1ccccc1CN1CCC(C(=O)OCC)CC1	0.2	-0.1	23.2	-4.6	·	·
C/C(CC12CC3CC(CC(C3)C1)C2)=N\NC(N)=O	1.7	0.2	53.4*	-7.4	1.0	-1.8
COC(=O)C1(O)CC(CC(C)C)=NN1C(=O)c1ccccc1 (stereo unspecified)	-0.1	0.2	70.8*	-20.8	0.1	-4.2
COc1cc(OC)cc(-c2nc(-c3ccccn3)no2)c1	-2.0	0.2	9.9	-40.6	·	·
CN1CCN(CC(=O)Nc2ccc(C(F)(F)F)cc2)CC1	-0.2	0.1	66.5*	-2.8	7.8	15.0
COc1ccc(OC)c(CN2CCN(Cc3cc(OC)c(OC)cc3[N+](=O)[O-])CC2)c1	0.3	-0.2	72.0*	3.8	11.1	18.3
Cc1ccccc1OCC(=O)Nc1ccc([N+](=O)[O-])cc1Cl	1.0	0.3	54.0*	5.0	-12.2	-3.7
Cc1cc(/C=C2/C=CC(=O)O2)oc1C	-1.7	0.4	75.3*	7.0	72.2*	10.1	AS interf DR=>7.29
O=C(Nc1ccc(Oc2ccccc2)cc1)c1ccnc(-c2cccs2)c1	-1.3	-0.1	56.8*	6.2	53.3*	-6.2	AS interf DR=>6.71
O=C(CSc1ccc(F)cc1)N1CC(c2nc3ccccc3[nH]2)C1	0.0	-0.4	60.4*	4.5	5.6	14.3
COc1ccc(C2(O)CN(c3cc(OC)ccc3OC)C3=[N+]2CCCS3)cc1 (stereo unspecified)	-0.6	0.2	14.6	-0.7	·	·
COc1cccc(CN2CCN(Cc3cc(OC)c(OC)cc3[N+](=O)[O-])CC2)c1	-0.4	-0.1	76.2*	6.9	10.7	19.6
SMILES	GPR151 activ	FBW7 act	MITF inh	TEAD-YAP block	MITF inh conf	AlphaScreen intf2	others
COc1cc(Br)cc(/C=N/NC(=O)c2ccccc2Br)c1O	0.6	-0.1	38.0	3.1	·	·
COc1cccc2cc(-c3ccccc3)c(=O)oc12	-7.9	0.0	-3.2	-19.6	·	·
CCCCNC(=O)c1cc(-c2ccc(Br)cc2)on1	-1.4	0.1	52.2*	-8.1	1.3	2.9
CC(C)c1ccc(/C=N\NC(=O)c2cnccn2)cc1	1.0	0.1	3.1	-42.4	·	·
C=C(C)CN(CC)Cc1ccc([N+](=O)[O-])o1	1.5	-0.2	64.9*	-1.8	23.2	16.1
Fc1ccc(N2CCN(Cc3ccco3)CC2)cc1	-0.3	0.1	51.7*	6.1	15.2	4.8
COc1cc(C2C(C#N)=C(N)Oc3c2c(C)nn3-c2ccccc2)cc(OC)c1OC (stereo unspecified)	0.8	0.1	-7.7	-3.0	·	·
CC(C)CNC(=O)c1cn(C2CCCCC2)cc(C(=O)NCCc2cccnc2)c1=O	-1.2	0.1	50.9*	-43.0	3.1	0.0
COc1cccc(CN2CCN(Cc3ccc(OC)c4ccccc34)CC2)c1OC	1.7	-0.1	69.7*	-3.4	6.5	13.1
O=C(NCC1CCCN(S(=O)(=O)/C=C/c2ccccc2)C1)c1cc2ccccc2[nH]1 (stereo unspecified)	-0.9	0.0	-14.0	3.7	·	·
O=C(c1ccccc1F)N1CCN(C2CCN(Cc3ccccc3)CC2)CC1	0.1	-0.1	60.8*	5.3	9.2	17.9
COc1ccccc1CNC(=O)c1oc2ccc3c(c2c1C)C(=O)CC(C)(C)O3	0.4	0.0	-9.6	-27.7	·	·
COc1ccc(CN2CCC(C(=O)NC(C)c3ccccc3)CC2)c(OC)c1 (stereo unspecified)	-0.3	0.4	50.7*	7.4	10.2	16.5
O=C(COc1ccccc1[N+](=O)[O-])NC(=S)Nc1ccccc1N1CCOCC1	-0.6	0.1	2.5	-6.8	·	·
CCOc1ccc(CN2CCN(C(=O)c3cccc(F)c3)CC2)cc1	0.6	-0.2	54.6*	18.7	10.6	19.2
CCOc1ccc(-n2cc(-c3ccccc3)c3c(NCCCO)ncnc32)cc1	-0.1	0.1	7.1	-1.0	·	·
CC(=O)Nc1ccc(C(=O)NCC(=O)OCc2cccc(C(=O)Oc3ccccc3)c2)cc1	-1.9	0.9	-1.8	5.8	·	·
Cc1cc(C)n(-c2ccc(Cl)c(C(=O)NN)n2)n1	-0.9	0.3	10.9	1.2	·	·
CCNc1cc(N2CCCC2)c2noc3c2c1C(=O)c1ccccc1-3	-0.8	-0.2	7.9	4.0	·	·
O=C(CNCc1ccc(Cl)cc1)Nc1ccccc1N1CCOCC1	-0.3	-0.1	61.0*	-1.5	4.6	11.5
COc1ccc(Nc2nc(-c3cccs3)cs2)c(OC)c1	0.0	-0.2	71.0*	-66.4	4.9	13.8
O=C(c1cccc(F)c1)N1CCN(Cc2ccc(F)cc2)CC1	0.1	-0.1	65.8*	-2.5	-5.1	2.1

Screening data as filed in PubChem.
